# The list is not random: actives were taken first. Their share in the collection is about 0.82%.
# BioA inh = M. tuberculosis BioA enzyme inhibitors, primary screen, biochemical, plate reader, single point, HTS; purified M. tuberculosis BioA enzyme; 7,8-diaminopelargonic acid synthase BioA (Mycobacterium tuberculosis); inhibition, % at 9.99 µM; 0.096% of 360,000 active; in the data active = inhibition above about 40%
# RecA intein inh = Mtb RecA intein splicing inhibitors, primary screen, biochemical, fluorescence, HTS; Protein RecA (Mycobacterium tuberculosis (strain ATCC 25618 / H37Rv)), P9WHJ3; inhibition, % (no concentration beside the values); AID 2221, 2009; 0.75% of 290,000 active; cell-free RecA intein splicing; in the data active = inhibition above about 30%
# Rv3671c protease = Rv3671c serine protease inhibitors, primary screen, biochemical, fluorescence polarization, M. tuberculosis H37Rv; P9WHR9; inhibition, % at 5.96 µM; 0.048% of 320,000 active; AID 2606, 2010; in the data active = inhibition above about 38%;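 note: extracellular domain of Rv3671c used as enzyme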
# Target sequence (P9WHR9 whole entry, looked up, the tested form may be a part): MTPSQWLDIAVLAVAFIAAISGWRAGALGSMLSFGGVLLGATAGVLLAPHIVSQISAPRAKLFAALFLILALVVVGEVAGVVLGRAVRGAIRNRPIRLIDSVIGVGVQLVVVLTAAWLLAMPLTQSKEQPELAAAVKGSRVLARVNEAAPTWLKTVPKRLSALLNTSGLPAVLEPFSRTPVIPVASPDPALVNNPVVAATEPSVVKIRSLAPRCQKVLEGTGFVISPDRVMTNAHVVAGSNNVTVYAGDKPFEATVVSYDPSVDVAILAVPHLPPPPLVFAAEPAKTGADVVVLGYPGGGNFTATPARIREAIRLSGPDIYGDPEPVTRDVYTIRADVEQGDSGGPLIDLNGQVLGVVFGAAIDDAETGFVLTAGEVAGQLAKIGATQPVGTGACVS
# Y pestis TopoI = Yersinia pestis topoisomerase I inhibitors, primary screen, biochemical, cleavage product accumulation, plate reader, single point; DNA topoisomerase I (Yersinia pestis CO92); activity, % at 10 µM; 0.064% of 360,000 active; Y. pestis Topo-I cleavage product accumulation; in the data active = activity above about 50%, passing the limit was not always enough
# Mtb UGM inh = M. tuberculosis UGM enzyme inhibitors, primary screen, biochemical, fluorescence polarization, single point. purified UGM, fluorescence polarization probe displacement. inhibition, % at 10 µM. 0.06% of 320,000 active. UDP-galactopyranose mutase (Mycobacterium tuberculosis (strain ATCC 25618 / H37Rv)), …. AID 504406, 2011; in the data active = inhibition above about 10%, passing the limit was not always enough
# FadD28 binding = inhibitors of FadD28 bisubstrate probe binding, primary screen, biochemical, fluorescence polarization, single point; inhibition, % at 12.5 µM; 0.22% of 360,000 active; AID 588549, 2011; in the data active = inhibition above about 8.5%, passing the limit was not always enough
# GFP chromophore = counter-screen: blocks GFP chromophore formation, dose response, counter-screen, biochemical, fluorescence, homogeneous; shares compounds with RecA intein inh; cell-free GFP chromophore formation; EC50, µM; 83% of 2,100 active; AID 434968, 2010; call rule not given here
# Hits are given with their value; i = inactive; nt = not tested or not shown.
SMILES,BioA inh,RecA intein inh,Rv3671c protease,Y pestis TopoI,Mtb UGM inh,FadD28 binding,GFP chromophore
N#Cc1nccnc1S(=O)(=O)c1cccs1,nt,68,i,nt,i,nt,32
CO[C@H]1CN(C)C(=O)c2cc(NC(=O)C3CC3)ccc2OC[C@@H](C)N(C(=O)c2cnccn2)C[C@H]1C,i,nt,nt,nt,nt,nt,nt
CCOC(=O)CSCCOc1ccc(C=C2C(=O)NC(=O)NC2=O)cc1OC,i,73.4,i,i,i,i,i
CO[C@@H]1CN(C)C(=O)c2ccc(NC(=O)C3CCCC3)cc2OC[C@@H](C)N(C(=O)c2ccccc2)C[C@H]1C,i,nt,nt,nt,nt,nt,nt
Cc1noc(C)c1NC(=O)N(C)C[C@@H]1Oc2ccc(NS(=O)(=O)c3c(C)noc3C)cc2CC(=O)N([C@@H](C)CO)C[C@H]1C,i,nt,nt,nt,nt,nt,nt
O=C1c2cccc3c([N+](=O)[O-])ccc(c23)C(=O)N1c1ccccn1,i,i,i,i,i,i,nt
CCN(CC)S(=O)(=O)c1cc(C(=O)OCC(=O)Nc2c(F)cccc2F)ccc1F,i,i,i,i,i,i,nt
CNC[C@H]1Oc2ccc(NC(=O)Nc3ccc(C(F)(F)F)cc3)cc2CC(=O)N([C@H](C)CO)C[C@H]1C,i,nt,nt,nt,nt,nt,nt
CN1C(=O)c2cc(NC(=O)c3ccccc3Cl)ccc2OC[C@@H]2O[C@@H](CC(=O)NCC(F)(F)F)CC[C@@H]21,i,nt,nt,nt,nt,nt,nt
O=C(Cc1ccccc1Cl)NC1(O)C(=O)c2ccccc2C1=O,i,51,i,i,i,i,12
O=S(=O)(NCC[C@H]1CC[C@H](NS(=O)(=O)c2ccccc2Cl)[C@@H](CO)O1)c1ccc(F)cc1,i,nt,nt,nt,nt,nt,nt
C[C@@H]1CN([C@H](C)CO)C(=O)c2cc(NS(=O)(=O)c3ccc(Cl)cc3)ccc2O[C@H]1CN(C)C(=O)Nc1ccccc1,i,nt,nt,nt,nt,nt,nt
CC(CNc1ccccc1O)C(=O)O (centres undefined),nt,50,i,i,i,i,17
COc1ccccc1S(=O)(=O)N[C@H]1C=C[C@H](CC(=O)NCc2cccc(F)c2)O[C@@H]1CO,i,nt,nt,nt,nt,nt,nt
CO[C@@H](CN(C)C(=O)c1cnccn1)[C@@H](C)CN([C@H](C)CO)S(=O)(=O)c1ccc(Cl)cc1,i,nt,nt,nt,nt,nt,nt
O=C(NCc1ccccc1)c1nc(S(=O)(=O)Cc2ccccc2)ncc1Cl,i,77.4,i,i,i,i,16.7
COc1ccc(NC(=O)/C(Cl)=C(/Cl)S(=O)(=O)Cc2ccccc2)cn1,i,76.4,nt,i,nt,i,7.45
O=C(CSc1nnc(Cc2ccccc2)o1)Nc1cccc(F)c1,i,43.4,i,i,i,i,i
COc1ccccc1N1C(=O)C(Cl)=C(N2CCCC2)C1=O,i,i,i,i,i,i,nt
COc1cccc(/C=C2\SC(=S)N(CCCC(=O)N3CCCC3)C2=O)c1,i,33,i,i,i,i,i
O=[N+]([O-])c1ccc2nc(Cl)nc(-c3ccccc3)c2c1,i,46.7,nt,i,i,i,i
Cc1nc(Nc2ccc(O)cc2)c2c3c(sc2n1)CCCC3,i,30,i,i,i,i,i
CC(=O)NC(c1ccc(Cl)cc1)c1c(O)ccc2ccc(O)cc12 (centres undefined),nt,59,i,i,i,i,12
C/C=C/c1cnc2c(c1)C(=O)N([C@@H](C)CO)C[C@H](C)[C@@H](CN(C)Cc1cccc(C(=O)O)c1)O2,i,nt,nt,nt,nt,nt,nt
Cc1[nH][nH]c(=O)c1C(c1ccc(-c2ccc(Cl)c(Cl)c2)o1)c1c(C)[nH][nH]c1=O,i,97,i,i,i,i,0.66
C[C@@H]1CN([C@H](C)CO)C(=O)c2cc(/C=C/c3ccccc3)cnc2O[C@H]1CN(C)C,i,nt,nt,nt,nt,nt,nt
CN1CCN(C2=C(Cl)C(=O)C(c3cnc(N4CCCCC4)s3)=C(Cl)C2=O)CC1,i,83,i,i,i,i,3.7
Nc1ccc(O)c2ccccc12,nt,88,i,nt,i,nt,11
CC(=O)NC(c1cccc([N+](=O)[O-])c1)c1c(OC(C)=O)ccc2ccccc12 (centres undefined),i,i,i,i,i,i,nt
